This is an account of results in ChEMBL document CHEMBL2218924, “A broad activity screen in support of a chemogenomic map for kinase signalling research and drug discovery” (Biochem J, 2013).

Experiment [1] has as its target T1, cGMP-dependent protein kinase 1 (Homo sapiens) (UniProt Q13976).
T1 sequence (whole entry): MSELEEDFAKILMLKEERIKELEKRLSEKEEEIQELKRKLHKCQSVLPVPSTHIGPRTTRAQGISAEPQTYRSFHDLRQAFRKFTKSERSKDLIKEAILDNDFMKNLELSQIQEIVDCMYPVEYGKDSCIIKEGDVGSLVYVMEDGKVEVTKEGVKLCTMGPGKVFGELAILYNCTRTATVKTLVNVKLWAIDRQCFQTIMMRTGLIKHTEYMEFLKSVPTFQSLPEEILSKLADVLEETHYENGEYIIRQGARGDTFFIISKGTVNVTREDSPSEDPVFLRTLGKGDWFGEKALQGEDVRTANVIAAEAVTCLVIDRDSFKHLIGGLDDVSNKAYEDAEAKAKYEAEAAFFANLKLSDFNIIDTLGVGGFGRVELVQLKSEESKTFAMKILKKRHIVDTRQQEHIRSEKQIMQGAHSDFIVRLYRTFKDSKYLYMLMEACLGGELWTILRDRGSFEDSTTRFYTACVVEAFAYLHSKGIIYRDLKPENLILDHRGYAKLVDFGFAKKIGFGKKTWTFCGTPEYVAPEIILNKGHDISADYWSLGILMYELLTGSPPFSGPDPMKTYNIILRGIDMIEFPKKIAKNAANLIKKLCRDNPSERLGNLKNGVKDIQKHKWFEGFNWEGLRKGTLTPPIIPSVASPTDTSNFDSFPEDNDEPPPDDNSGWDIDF
Particulars: at 1 µM.

Experiment [2] has as its target T1, cGMP-dependent protein kinase 1 (Homo sapiens). The note with it: at 10 µM.
Experiment [3] shares this target. Particulars: at 1 µM. The source holds these as a separate data set.
Experiment [4] has the same target. Particulars: at 10 µM. This is another data set of the same source.
The target in experiment [5] is T2, MAP kinase-activated protein kinase 5 (Homo sapiens) (UniProt Q8IW41).
T2 sequence (whole entry): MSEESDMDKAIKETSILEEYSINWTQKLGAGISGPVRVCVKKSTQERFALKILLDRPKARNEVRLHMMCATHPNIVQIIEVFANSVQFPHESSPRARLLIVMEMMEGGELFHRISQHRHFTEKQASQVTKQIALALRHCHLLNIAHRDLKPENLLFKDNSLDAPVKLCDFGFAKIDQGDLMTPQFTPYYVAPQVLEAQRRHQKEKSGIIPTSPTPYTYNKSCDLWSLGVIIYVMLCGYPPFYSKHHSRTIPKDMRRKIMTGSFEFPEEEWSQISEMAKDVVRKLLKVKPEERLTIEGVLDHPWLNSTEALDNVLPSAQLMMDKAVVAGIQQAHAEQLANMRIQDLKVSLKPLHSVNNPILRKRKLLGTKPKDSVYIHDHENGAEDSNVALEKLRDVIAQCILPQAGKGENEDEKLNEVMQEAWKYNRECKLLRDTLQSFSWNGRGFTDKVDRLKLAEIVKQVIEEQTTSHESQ
Particulars: at 1 µM.

The target of experiment [6] is T2, MAP kinase-activated protein kinase 5 (Homo sapiens). Particulars: at 10 µM.
Experiment [7] deals with Serine/threonine-protein kinase N2 (Homo sapiens) (UniProt Q16513). The note with it: at 1 µM.
Experiment [8] has the same target. The note with it: at 10 µM.
In experiment [9] the target is Tyrosine-protein kinase FRK (Homo sapiens) (UniProt P42685). The note with it: at 1 µM.
Experiment [10] shares this target. Particulars: at 10 µM.
For experiment [11], the target named is T3, Phosphorylase b kinase gamma catalytic chain, liver/testis isoform (Homo sapiens) (UniProt P15735).
T3 sequence (whole entry): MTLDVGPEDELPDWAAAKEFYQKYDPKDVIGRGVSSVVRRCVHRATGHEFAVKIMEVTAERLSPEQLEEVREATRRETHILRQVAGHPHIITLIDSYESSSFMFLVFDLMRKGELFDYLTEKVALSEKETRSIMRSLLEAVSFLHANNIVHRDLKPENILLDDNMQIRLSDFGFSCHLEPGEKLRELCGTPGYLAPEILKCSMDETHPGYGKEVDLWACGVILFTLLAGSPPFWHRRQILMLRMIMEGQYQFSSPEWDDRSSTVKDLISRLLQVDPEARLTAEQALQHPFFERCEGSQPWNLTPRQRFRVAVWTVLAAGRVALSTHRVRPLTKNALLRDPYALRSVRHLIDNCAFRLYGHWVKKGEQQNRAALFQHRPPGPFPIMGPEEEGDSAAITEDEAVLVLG
Particulars: at 1 µM.

Experiment [12] concerns the target T3, Phosphorylase b kinase gamma catalytic chain, liver/testis isoform (Homo sapiens). The note with it: at 10 µM.
The target of experiment [13] is Serine/threonine-protein kinase pim-1 (Homo sapiens) (UniProt P11309). Particulars: at 1 µM.
Experiment [14] shares this target. Particulars: at 10 µM.
The target in experiment [15] is Serine/threonine-protein kinase pim-2 (Homo sapiens) (UniProt Q9P1W9). Particulars: at 1 µM.
For experiment [16] the target is unchanged. Particulars: at 10 µM.
For experiment [17], the target named is Serine/threonine-protein kinase pim-3 (Homo sapiens) (UniProt Q86V86). The note with it: at 1 µM.
Experiment [18] has the same target. The note with it: at 10 µM.
Experiment [19] deals with Serine/threonine-protein kinase PLK1 (Homo sapiens) (UniProt P53350). The note with it: at 1 µM.
For experiment [20] the target is unchanged. Particulars: at 10 µM.

Sequence of Serine/threonine-protein kinase pim-1 (Homo sapiens) (P11309 whole entry, looked up): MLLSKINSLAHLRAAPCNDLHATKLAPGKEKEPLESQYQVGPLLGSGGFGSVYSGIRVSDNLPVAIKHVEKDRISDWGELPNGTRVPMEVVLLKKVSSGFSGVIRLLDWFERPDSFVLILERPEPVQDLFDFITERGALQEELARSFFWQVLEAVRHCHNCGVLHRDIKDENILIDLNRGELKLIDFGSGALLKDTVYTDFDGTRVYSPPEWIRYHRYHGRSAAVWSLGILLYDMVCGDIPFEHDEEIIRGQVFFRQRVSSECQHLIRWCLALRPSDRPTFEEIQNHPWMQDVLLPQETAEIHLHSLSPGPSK
Sequence of Serine/threonine-protein kinase PLK1 (Homo sapiens) (P53350 whole entry): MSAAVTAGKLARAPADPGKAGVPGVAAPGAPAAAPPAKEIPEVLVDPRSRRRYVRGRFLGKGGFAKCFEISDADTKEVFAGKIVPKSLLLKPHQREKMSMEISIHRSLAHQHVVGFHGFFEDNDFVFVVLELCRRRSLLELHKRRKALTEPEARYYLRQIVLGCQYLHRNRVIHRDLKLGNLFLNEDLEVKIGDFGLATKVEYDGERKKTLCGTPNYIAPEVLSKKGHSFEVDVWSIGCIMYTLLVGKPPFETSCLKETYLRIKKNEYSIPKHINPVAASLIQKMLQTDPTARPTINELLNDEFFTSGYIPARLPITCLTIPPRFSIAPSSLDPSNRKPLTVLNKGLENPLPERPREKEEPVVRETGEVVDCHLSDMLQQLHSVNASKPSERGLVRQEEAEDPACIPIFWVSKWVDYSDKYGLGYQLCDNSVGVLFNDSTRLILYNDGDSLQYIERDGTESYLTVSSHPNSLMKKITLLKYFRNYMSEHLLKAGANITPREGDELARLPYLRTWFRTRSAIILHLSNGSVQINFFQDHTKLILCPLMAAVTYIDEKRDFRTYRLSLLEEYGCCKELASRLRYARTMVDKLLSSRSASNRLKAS
Sequence of Serine/threonine-protein kinase pim-2 (Homo sapiens) (Q9P1W9 whole entry, looked up): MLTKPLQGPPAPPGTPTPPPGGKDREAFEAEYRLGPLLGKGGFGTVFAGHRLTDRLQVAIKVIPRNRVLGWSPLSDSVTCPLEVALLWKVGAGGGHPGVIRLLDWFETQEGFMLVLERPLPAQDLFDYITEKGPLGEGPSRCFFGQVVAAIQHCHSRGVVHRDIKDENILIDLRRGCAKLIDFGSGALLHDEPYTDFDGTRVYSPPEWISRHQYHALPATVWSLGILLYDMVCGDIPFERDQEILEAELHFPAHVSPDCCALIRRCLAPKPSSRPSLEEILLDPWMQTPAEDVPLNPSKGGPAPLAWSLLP
Sequence of Tyrosine-protein kinase FRK (Homo sapiens) (P42685 whole entry): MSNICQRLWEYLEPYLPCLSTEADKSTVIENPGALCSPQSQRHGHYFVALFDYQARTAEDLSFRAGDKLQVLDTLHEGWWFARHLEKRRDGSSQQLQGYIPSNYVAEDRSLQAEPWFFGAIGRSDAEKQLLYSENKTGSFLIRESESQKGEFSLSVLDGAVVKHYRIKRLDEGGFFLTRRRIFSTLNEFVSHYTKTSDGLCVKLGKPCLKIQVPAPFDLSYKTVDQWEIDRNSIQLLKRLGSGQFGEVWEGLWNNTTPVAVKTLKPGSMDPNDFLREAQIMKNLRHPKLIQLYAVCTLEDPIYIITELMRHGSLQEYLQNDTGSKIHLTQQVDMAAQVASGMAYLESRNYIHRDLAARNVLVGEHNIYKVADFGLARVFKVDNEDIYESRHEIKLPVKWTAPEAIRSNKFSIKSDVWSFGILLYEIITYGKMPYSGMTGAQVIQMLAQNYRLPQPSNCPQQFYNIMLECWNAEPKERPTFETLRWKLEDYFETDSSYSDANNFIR
Sequence of Serine/threonine-protein kinase N2 (Homo sapiens) (Q16513 whole entry, looked up): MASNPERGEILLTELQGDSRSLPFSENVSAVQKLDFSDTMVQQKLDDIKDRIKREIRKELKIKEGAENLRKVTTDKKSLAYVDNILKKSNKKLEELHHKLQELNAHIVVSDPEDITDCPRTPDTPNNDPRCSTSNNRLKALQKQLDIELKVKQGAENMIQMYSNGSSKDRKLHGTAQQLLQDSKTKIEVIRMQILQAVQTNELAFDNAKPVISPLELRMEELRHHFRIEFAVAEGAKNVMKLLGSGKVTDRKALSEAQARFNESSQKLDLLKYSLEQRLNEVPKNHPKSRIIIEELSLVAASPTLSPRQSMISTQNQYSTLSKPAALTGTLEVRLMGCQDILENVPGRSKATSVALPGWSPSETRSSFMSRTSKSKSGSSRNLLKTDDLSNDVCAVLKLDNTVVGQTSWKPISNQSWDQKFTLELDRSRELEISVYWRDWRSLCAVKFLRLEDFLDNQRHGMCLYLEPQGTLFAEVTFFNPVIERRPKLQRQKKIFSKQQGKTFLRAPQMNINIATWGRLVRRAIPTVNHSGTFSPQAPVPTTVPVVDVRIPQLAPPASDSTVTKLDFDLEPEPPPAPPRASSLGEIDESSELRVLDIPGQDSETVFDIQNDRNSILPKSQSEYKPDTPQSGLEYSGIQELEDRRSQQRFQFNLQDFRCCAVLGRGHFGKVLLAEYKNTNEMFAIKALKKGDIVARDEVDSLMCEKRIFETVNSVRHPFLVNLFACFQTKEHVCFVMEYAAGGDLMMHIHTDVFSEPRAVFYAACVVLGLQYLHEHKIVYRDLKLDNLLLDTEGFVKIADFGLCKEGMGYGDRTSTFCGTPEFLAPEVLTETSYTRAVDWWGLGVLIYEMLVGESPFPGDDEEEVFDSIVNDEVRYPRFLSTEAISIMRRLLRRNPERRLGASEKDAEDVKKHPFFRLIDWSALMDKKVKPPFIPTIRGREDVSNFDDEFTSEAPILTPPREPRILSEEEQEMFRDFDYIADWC

For `CC(C)n1cnc2c(NCc3ccccc3)nc(NCCCO)nc21`, the residual activity in experiment [1] was determined as 89%; in [2] it was 101%; in experiment [3] it was 95%; in experiment [4], 83%; in experiment [5] it was 115%; in experiment [6] it was 115%. The residual activity in [7] was 110%; in experiment [8], 99%; in [9], 88%; in experiment [10] it was 80%; in experiment [11], 96%; in experiment [12], 75%. Further, the residual activity in experiment [13] turned out to be 107%; in experiment [14], 75%; in experiment [15], 134%; in experiment [16], 87%; in [17], 93%; in [18], 96%. The residual activity in experiment [19] was found to be 89%; in [20] it was 52%.
On to `Cn1nc2c3c(cccc31)C(=O)c1ccccc1-2`, for which the residual activity in experiment [1] amounted to 86%; in experiment [2], 95%; in [3], 100%; in [4] it was 6%; in experiment [5], 76%; in [6], 44%. Moreover, the residual activity in [7] amounted to 95%; in [8], 77%; in experiment [9] it was 87%; in [10] it was 64%; in experiment [11] it was 102%; in [12] it was 84%. Also, the residual activity came out at 71% in experiment [13]; 45% in [14]; 91% in experiment [15]; 44% in [16]; 80% in experiment [17]; 66% in experiment [18]. Also, the residual activity in experiment [19] came out at 81%; in experiment [20], 77%.
Consider `O=C(Nc1cccc(Nc2nccc(Nc3cccc(C(F)(F)F)c3)n2)c1)C1CC1`, for which the residual activity worked out at 100% in [1]; 101% in [2]; 90% in [3]; 66% in [4]; 128% in experiment [5]; 65% in experiment [6]. The residual activity was 106% in [7]; 96% in [8]; 53% in experiment [9]; 11% in experiment [10]; 94% in experiment [11]; 80% in experiment [12]. The residual activity came out at 66% in experiment [13]; 64% in experiment [14]; 110% in [15]; 119% in experiment [16]; 104% in experiment [17]; 104% in experiment [18]. Further, the values for the residual activity in experiment [19] and in [20] were 78% and 74%, respectively.
For `COc1ccc(OC)c2c(=S)c3ccccc3[nH]c12`, the residual activity worked out at 93% in [1]; 109% in experiment [2]; 94% in [3]; 76% in experiment [4]; 96% in experiment [5]; 90% in experiment [6]. The residual activity in experiment [7] is 99%; in experiment [8], 88%; in experiment [9], 95%; in [10], 99%; in [11] it was 119%; in experiment [12] it was 103%. The residual activity in experiment [13] is 97%; in experiment [14], 52%; in [15] it was 117%; in [16] it was 77%; in experiment [17] it was 88%; in experiment [18], 80%. The residual activity in experiment [19] worked out at 80%; in experiment [20] it was 91%.
Regarding `CC#CC(=O)Nc1cc2c(Nc3ccc(F)c(Cl)c3)ncnc2cn1`, the residual activity is 103% in experiment [1]; 102% in experiment [2]; 86% in experiment [3]; 92% in experiment [4]; 84% in [5]; 77% in experiment [6]. Further, the residual activity was 94% in experiment [7]; 98% in experiment [8]; 97% in experiment [9]; 92% in experiment [10]; 92% in [11]; 105% in experiment [12]. Moreover, the residual activity was 88% in experiment [13]; 101% in experiment [14]; 82% in experiment [15]; 109% in experiment [16]; 91% in [17]; 91% in experiment [18]. For the same molecule, the residual activity in experiment [19] stood at 98%; in [20] it was 81%.
On to `Cc1nc(-c2ccccc2)c(-c2ccncc2)o1`, for which the residual activity in [1] is 93%; in experiment [2] it was 80%; in [3] it was 115%; in experiment [4] it was 90%; in [5] it was 110%; in experiment [6] it was 115%. Further, the residual activity was 99% in [7]; 76% in [8]; 1% in experiment [9]; 2% in experiment [10]; 109% in experiment [11]; 95% in experiment [12]. The residual activity came out at 78% in experiment [13]; 60% in experiment [14]; 121% in experiment [15]; 117% in [16]; 93% in experiment [17]; 99% in experiment [18]. Further, the residual activity in [19] is 92%; in experiment [20] it was 93%.
Consider `O=Nc1c(-c2c(O)[nH]c3ccccc23)[nH]c2ccccc12`, for which the residual activity in experiment [1] was determined as 77%; in [2] it was 67%; in experiment [3], 79%; in experiment [4] it was 45%; in [5], 78%; in [6] it was 24%. The residual activity was determined as 91% in experiment [7]; 48% in [8]; 13% in experiment [9]; 6% in experiment [10]; 25% in experiment [11]; 12% in experiment [12]. The residual activity worked out at 76% in experiment [13]; 47% in [14]; 68% in [15]; 38% in experiment [16]; 94% in experiment [17]; 90% in [18]. For the same molecule, the figures for the residual activity in experiment [19] and in experiment [20] were 83% and 103%, respectively.
